Test results reported in article PMC7862700, “An all-to-all approach to the identification of sequence-specific readers for epigenetic DNA modifications on cytosine”.

What was measured:
Assay in all cases: DAPPL (digital affinity profiling via proximity ligation, sequencing); 10 mM Tris-HCl pH 7.5, 50 mM NaCl, 1 mM DTT, 4% glycerol, room temperature, 30 min; GST-TFs on glutathione beads, 16-mer random dsDNA library, 0.1% formaldehyde crosslink after washing; high values mean tight binding
[1] = target: T1, FLI1 (Homo sapiens, UniProt Q01543 1-452); conditions: protein: recombinant; tags: N-terminal GST; dsDNA, one strand shown
T1 sequence: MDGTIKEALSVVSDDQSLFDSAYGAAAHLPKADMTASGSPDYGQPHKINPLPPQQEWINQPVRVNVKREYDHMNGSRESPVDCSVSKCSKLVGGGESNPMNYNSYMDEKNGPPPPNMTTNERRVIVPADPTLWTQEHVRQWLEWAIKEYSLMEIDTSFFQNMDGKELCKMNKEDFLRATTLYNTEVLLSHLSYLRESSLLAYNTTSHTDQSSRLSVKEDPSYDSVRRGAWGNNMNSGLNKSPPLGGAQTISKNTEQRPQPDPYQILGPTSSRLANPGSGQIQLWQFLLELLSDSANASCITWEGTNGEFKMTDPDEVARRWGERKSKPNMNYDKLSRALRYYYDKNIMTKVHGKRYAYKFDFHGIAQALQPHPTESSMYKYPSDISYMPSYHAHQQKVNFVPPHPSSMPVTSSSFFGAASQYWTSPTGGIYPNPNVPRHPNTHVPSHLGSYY
Outline: (§1)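 A tag-only sample was pooled with DNA-barcoded human transcription factors that had been expressed in yeast as GST fusions and captured on glutathione beads. The pools were incubated for 30 min at room temperature with 200 nmole of a random double-stranded 16-mer DNA library in Tris/NaCl/DTT/glycerol buffer, then washed, crosslinked with 0.1% formaldehyde, proximity-ligated (BsaI/T4 ligase, 1 h, 37 °C), PCR-amplified and sequenced on an Illumina NextSeq500. Binding signal is each hexamer's read frequency for a factor divided by its frequency for the tag-only sample.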

[2] = target: T2, ELK1 (Homo sapiens, UniProt P19419 1-428); conditions: protein: recombinant; tags: N-terminal GST; dsDNA, one strand shown
T2 sequence: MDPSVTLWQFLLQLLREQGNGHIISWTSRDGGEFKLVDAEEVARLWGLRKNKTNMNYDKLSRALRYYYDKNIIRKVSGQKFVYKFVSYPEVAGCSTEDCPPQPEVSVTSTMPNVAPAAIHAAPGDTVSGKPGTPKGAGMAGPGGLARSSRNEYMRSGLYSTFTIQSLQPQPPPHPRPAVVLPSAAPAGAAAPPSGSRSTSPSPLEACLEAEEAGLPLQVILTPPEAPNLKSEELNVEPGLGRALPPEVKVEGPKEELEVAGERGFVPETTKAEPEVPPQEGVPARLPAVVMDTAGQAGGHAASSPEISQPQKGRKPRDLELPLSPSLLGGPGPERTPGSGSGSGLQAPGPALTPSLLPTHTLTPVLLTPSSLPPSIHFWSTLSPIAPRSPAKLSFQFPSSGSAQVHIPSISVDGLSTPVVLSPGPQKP
Outline: as §1

[3] = target: T3, GABPA (Homo sapiens, UniProt Q06546 1-454); conditions: protein: recombinant; tags: N-terminal GST; dsDNA, one strand shown
T3 sequence: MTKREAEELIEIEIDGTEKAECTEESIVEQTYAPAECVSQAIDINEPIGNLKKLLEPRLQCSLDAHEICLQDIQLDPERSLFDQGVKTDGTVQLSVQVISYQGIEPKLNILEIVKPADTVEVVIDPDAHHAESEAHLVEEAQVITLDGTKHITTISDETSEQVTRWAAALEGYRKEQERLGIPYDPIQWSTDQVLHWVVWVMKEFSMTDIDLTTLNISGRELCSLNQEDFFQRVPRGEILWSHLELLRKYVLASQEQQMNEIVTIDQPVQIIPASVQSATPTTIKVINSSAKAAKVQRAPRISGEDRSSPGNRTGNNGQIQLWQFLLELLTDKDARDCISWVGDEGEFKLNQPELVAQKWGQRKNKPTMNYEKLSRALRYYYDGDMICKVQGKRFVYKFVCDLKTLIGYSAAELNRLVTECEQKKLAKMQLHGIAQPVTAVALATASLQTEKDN
Outline: as §1

[4] = target: T4, ERG (Homo sapiens, UniProt P11308 1-479); conditions: protein: recombinant; tags: N-terminal GST; dsDNA, one strand shown
T4 sequence: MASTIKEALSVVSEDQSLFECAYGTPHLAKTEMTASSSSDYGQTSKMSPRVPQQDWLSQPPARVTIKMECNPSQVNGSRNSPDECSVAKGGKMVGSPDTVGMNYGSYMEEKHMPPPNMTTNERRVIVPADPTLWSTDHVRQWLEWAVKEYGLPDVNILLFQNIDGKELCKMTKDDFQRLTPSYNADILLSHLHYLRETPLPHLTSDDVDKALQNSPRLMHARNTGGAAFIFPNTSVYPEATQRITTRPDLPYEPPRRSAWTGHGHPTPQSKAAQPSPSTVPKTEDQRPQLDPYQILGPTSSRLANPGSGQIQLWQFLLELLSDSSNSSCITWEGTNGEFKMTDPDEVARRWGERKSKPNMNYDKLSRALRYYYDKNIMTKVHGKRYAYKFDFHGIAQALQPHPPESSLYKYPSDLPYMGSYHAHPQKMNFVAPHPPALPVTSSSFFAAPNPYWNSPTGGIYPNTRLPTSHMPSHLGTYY
Outline: as §1

[5] = target: ELF1 (Homo sapiens, UniProt P32519 1-619); conditions: protein: recombinant; tags: N-terminal GST; dsDNA, one strand shown
Outline: as §1

[6] = target: T5, EHF (Homo sapiens, UniProt Q9NZC4 1-300); conditions: protein: recombinant; tags: N-terminal GST; dsDNA, one strand shown
T5 sequence: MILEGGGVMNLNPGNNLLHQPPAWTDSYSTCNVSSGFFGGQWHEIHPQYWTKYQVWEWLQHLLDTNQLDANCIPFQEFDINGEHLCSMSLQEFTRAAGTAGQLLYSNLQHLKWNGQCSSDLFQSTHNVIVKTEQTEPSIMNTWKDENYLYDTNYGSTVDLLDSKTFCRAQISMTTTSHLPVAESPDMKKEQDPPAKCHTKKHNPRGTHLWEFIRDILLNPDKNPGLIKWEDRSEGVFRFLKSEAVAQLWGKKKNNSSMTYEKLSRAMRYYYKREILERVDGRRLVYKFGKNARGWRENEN
Outline: as §1

[7] = target: SPI1 (Homo sapiens, UniProt P17947 1-270); conditions: protein: recombinant; tags: N-terminal GST; dsDNA, one strand shown
Outline: as §1

[8] = target: SPIB (Homo sapiens, UniProt Q01892 1-262); conditions: protein: recombinant; tags: N-terminal GST; dsDNA, one strand shown
Outline: as §1

[9] = target: T6, ELK3 (Homo sapiens, UniProt P41970 1-407); conditions: protein: recombinant; tags: N-terminal GST; dsDNA, one strand shown
T6 sequence: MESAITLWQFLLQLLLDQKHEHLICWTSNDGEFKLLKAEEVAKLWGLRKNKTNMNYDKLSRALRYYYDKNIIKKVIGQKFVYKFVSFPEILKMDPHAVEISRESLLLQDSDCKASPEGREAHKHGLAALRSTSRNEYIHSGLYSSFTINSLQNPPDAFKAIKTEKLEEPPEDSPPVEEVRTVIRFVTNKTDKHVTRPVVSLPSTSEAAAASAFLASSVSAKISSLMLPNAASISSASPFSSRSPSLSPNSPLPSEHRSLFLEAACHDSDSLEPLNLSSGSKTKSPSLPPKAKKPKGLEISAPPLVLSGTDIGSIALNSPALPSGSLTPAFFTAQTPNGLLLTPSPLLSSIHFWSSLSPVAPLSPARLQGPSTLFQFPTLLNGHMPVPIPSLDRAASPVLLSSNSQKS
Outline: as §1

[10] = target: T7, FEV (Homo sapiens, UniProt Q99581 1-238); conditions: protein: recombinant; tags: N-terminal GST; dsDNA, one strand shown
T7 sequence: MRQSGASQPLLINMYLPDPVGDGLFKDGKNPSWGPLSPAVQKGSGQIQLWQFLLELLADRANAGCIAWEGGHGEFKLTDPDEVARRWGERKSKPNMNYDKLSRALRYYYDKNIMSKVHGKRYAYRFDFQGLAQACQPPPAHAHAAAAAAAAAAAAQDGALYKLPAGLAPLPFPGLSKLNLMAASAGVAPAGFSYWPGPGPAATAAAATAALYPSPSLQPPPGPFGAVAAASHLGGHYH
Outline: as §1

[11] = target: ETV5 (Homo sapiens, UniProt P41161 1-510); conditions: protein: recombinant; tags: N-terminal GST; dsDNA, one strand shown
Outline: as §1

[12] = target: HSF1 (Homo sapiens, UniProt Q00613 1-529); conditions: protein: recombinant; tags: N-terminal GST; chain copies: 3; dsDNA, one strand shown
Outline: as §1

[13] = target: T8, SPIC (Homo sapiens, UniProt Q8N5J4 1-248); conditions: protein: recombinant; tags: N-terminal GST; dsDNA, one strand shown
T8 sequence: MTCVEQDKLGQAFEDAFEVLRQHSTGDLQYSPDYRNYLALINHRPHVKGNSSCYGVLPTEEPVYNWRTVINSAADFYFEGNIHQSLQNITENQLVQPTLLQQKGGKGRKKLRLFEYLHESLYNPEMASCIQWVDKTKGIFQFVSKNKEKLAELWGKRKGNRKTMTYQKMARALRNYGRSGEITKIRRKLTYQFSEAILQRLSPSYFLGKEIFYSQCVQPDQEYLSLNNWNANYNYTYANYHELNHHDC
Outline: as §1

[14] = target: ELF4 (Homo sapiens, UniProt Q99607 1-663); conditions: protein: recombinant; tags: N-terminal GST; dsDNA, one strand shown
Outline: as §1

[15] = target: T9, ELK4 (Homo sapiens, UniProt P28324-2 1-405); conditions: protein: recombinant; tags: N-terminal GST; dsDNA, one strand shown
T9 sequence: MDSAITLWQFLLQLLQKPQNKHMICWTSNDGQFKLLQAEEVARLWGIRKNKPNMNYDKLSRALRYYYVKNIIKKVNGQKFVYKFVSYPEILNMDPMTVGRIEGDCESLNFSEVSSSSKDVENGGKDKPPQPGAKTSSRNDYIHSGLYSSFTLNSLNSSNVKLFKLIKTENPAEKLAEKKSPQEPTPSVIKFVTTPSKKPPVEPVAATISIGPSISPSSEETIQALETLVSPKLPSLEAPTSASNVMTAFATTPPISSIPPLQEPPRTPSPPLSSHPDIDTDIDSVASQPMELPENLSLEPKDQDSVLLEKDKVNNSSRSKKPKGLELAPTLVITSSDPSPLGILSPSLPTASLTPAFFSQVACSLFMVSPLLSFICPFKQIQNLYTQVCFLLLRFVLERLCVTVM
Outline: as §1

[16] = target: T10, ETV2 (Homo sapiens, UniProt O00321 1-342); conditions: protein: recombinant; tags: N-terminal GST; dsDNA, one strand shown
T10 sequence: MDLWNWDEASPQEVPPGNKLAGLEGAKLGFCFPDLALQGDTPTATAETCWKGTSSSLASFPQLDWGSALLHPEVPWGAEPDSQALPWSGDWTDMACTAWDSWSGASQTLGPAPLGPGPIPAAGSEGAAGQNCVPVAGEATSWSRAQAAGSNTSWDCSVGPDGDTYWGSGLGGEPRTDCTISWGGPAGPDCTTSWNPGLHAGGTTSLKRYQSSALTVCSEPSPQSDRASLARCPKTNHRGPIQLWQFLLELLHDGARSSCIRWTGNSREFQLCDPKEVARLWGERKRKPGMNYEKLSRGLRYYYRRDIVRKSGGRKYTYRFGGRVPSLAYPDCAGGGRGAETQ
Outline: as §1

[17] = target: T11, ELF3 (Homo sapiens, UniProt P78545 1-371); conditions: protein: recombinant; tags: N-terminal GST; dsDNA, one strand shown
T11 sequence: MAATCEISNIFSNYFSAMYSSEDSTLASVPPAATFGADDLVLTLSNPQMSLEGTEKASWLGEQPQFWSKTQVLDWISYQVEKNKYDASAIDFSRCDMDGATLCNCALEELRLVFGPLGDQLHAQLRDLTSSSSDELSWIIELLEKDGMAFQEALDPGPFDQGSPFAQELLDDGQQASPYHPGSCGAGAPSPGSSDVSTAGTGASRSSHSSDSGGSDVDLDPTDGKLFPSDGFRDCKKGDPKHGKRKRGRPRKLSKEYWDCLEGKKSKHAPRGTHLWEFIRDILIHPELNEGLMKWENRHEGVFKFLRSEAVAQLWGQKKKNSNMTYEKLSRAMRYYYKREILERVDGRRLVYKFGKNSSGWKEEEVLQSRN
Outline: as §1

[18] = target: CRX (Homo sapiens, UniProt O43186 1-299); conditions: protein: recombinant; tags: N-terminal GST; dsDNA, one strand shown
Outline: as §1

[19] = target: ETV1 (Homo sapiens, UniProt P50549 1-477); conditions: protein: recombinant; tags: N-terminal GST; dsDNA, one strand shown
Outline: as §1

Chain of ELF1 (P32519 whole entry): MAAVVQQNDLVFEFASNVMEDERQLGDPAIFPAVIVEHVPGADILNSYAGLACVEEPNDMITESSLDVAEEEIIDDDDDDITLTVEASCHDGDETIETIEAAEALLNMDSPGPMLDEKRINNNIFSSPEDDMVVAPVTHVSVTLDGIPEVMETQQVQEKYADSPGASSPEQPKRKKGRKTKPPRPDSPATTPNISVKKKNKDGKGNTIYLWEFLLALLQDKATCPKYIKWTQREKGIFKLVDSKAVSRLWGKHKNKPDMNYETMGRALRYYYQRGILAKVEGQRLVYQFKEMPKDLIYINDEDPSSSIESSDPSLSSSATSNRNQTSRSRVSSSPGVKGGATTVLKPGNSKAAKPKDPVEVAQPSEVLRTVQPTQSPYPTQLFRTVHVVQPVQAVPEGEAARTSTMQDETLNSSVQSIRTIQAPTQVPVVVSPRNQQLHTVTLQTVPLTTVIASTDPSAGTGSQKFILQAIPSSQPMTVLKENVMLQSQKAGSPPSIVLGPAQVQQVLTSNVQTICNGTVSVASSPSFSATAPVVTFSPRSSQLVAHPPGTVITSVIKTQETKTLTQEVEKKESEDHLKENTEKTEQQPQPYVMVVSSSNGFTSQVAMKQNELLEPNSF
Chain of CRX (O43186 whole entry): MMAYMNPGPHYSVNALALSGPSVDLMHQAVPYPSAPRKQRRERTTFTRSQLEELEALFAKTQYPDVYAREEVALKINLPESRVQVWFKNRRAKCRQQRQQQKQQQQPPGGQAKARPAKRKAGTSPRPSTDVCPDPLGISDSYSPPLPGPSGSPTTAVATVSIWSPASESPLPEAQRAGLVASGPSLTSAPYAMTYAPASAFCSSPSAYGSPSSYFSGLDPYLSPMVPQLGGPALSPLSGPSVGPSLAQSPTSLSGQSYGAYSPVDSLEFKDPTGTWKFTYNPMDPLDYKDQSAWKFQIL
Chain of ETV5 (P41161 whole entry): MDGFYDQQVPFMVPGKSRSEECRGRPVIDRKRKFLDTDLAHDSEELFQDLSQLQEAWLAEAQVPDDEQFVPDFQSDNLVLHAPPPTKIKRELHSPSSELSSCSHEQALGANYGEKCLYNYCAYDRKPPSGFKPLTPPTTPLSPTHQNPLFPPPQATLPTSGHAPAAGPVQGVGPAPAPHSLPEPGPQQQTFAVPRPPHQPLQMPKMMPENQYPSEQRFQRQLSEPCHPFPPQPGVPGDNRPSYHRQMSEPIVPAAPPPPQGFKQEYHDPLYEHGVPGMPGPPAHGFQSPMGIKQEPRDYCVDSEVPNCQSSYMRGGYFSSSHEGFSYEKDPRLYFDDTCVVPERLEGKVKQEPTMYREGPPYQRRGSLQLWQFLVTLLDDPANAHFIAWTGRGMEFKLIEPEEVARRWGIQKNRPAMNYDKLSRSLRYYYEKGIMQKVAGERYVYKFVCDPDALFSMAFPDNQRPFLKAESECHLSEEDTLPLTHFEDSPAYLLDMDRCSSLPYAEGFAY
Chain of SPIB (Q01892 whole entry): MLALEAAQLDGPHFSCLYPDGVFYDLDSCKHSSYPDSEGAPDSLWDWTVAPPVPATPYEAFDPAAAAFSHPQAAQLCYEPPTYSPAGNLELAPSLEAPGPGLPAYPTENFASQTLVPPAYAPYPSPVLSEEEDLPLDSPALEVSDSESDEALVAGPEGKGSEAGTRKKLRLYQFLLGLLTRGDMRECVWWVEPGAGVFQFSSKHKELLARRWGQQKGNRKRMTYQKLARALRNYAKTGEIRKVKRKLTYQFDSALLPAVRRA
Chain of HSF1 (Q00613 whole entry): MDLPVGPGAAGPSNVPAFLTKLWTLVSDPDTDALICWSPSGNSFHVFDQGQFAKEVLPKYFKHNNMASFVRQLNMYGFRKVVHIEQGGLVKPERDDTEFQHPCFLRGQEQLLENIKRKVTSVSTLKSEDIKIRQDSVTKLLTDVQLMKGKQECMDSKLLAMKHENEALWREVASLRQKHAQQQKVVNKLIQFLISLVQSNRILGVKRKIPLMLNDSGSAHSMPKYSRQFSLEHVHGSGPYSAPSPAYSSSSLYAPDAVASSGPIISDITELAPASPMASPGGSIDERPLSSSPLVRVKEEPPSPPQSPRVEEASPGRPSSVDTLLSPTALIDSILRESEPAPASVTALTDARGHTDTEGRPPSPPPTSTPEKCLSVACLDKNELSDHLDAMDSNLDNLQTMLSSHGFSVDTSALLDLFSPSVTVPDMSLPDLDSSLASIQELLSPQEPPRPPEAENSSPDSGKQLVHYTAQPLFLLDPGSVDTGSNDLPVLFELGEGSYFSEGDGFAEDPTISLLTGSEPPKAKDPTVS
Chain of ELF4 (Q99607 whole entry): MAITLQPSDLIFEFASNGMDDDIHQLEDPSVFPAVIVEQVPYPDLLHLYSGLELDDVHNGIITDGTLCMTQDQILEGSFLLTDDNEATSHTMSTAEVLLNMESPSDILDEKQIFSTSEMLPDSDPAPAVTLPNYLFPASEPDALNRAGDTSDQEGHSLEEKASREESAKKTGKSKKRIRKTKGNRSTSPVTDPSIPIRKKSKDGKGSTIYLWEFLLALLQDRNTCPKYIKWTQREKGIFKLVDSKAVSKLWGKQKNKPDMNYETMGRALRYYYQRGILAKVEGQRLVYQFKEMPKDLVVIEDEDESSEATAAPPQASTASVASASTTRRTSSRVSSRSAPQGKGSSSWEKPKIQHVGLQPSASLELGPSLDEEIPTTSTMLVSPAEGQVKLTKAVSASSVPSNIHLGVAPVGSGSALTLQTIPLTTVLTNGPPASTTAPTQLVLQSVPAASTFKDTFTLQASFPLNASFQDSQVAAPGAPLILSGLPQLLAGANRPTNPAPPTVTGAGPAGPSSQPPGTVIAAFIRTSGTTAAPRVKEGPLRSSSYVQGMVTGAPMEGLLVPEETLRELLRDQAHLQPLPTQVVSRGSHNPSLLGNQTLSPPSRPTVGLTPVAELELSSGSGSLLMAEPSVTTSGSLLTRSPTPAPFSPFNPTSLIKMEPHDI
Chain of ETV1 (P50549 whole entry): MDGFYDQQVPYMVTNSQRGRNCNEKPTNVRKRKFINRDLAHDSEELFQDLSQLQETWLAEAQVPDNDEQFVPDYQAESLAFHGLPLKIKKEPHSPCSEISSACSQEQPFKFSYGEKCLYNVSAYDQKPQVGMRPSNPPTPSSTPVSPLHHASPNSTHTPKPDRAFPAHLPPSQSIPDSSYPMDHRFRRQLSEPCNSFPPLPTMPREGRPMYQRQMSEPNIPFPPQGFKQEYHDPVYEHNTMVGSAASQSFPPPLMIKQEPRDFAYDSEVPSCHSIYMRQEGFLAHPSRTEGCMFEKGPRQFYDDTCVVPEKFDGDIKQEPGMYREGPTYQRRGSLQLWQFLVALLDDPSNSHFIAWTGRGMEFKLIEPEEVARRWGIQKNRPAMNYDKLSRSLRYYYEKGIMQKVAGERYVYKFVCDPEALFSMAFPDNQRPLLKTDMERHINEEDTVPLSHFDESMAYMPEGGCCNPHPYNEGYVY

CTGCTC
binding signal [1]: 1.32 fold enrichment (6-mer frequency, TF over GST control)
binding signal [2]: 1.37 fold enrichment (6-mer frequency, TF over GST control)
binding signal [3]: 1.18 fold enrichment (6-mer frequency, TF over GST control)
binding signal [4]: 1.28 fold enrichment (6-mer frequency, TF over GST control)
binding signal [5]: 1.34 fold enrichment (6-mer frequency, TF over GST control)
binding signal [6]: 1.27 fold enrichment (6-mer frequency, TF over GST control)
binding signal [7]: 1.29 fold enrichment (6-mer frequency, TF over GST control)
binding signal [8]: 1.39 fold enrichment (6-mer frequency, TF over GST control)
binding signal [9]: 1.3 fold enrichment (6-mer frequency, TF over GST control)
binding signal [10]: 1.31 fold enrichment (6-mer frequency, TF over GST control)
binding signal [11]: 1.26 fold enrichment (6-mer frequency, TF over GST control)
binding signal [12]: 1.17 fold enrichment (6-mer frequency, TF over GST control)
binding signal [13]: 1.39 fold enrichment (6-mer frequency, TF over GST control)
binding signal [14]: 1.29 fold enrichment (6-mer frequency, TF over GST control)
binding signal [15]: 1.45 fold enrichment (6-mer frequency, TF over GST control)
binding signal [16]: 1.35 fold enrichment (6-mer frequency, TF over GST control)
binding signal [17]: 1.18 fold enrichment (6-mer frequency, TF over GST control)
binding signal [18]: 1.22 fold enrichment (6-mer frequency, TF over GST control)
binding signal [19]: 1.21 fold enrichment (6-mer frequency, TF over GST control)
